Among the data in PubChem BioAssay (NCATS) are outcome values, retold here.

Activity calls are given as the source filed them. The call rests on the fitted dose curve; in most records, active means well fitted curve in the direction sought with a large enough effect; inconclusive means small, poorly fitted or top-dose-only effect, or another doubt; inactive means no such curve, though single readings can be large or run the other way.

Chain of Alpha-galactosidase (Coffea arabica) (Q42656 whole entry, looked up): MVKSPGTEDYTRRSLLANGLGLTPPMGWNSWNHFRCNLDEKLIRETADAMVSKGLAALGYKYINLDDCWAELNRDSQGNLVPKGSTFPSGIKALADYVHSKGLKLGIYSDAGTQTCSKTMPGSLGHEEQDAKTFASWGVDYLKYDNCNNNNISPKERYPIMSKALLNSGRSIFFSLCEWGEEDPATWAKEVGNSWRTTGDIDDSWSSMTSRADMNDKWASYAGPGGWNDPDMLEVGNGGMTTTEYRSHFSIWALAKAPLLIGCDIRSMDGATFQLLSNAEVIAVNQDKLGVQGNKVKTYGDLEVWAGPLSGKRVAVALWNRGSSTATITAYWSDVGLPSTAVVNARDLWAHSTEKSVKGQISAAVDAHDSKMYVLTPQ

For the assay, the target named is Alpha-galactosidase (Coffea arabica) (UniProt Q42656). Description: Counterscreen for Glucocerebrosidase Inhibitors: qHTS Assay for Coffee Bean alpha-Galactosidase at pH 4.5 (AID 957). The settings on record: purified coffee bean alpha-galactosidase, fluorogenic substrate; series mostly up to 76.9 µM. Summed up:
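Quantitative HTS of compounds (0.7 nM to 77 uM) against coffee bean alpha-galactosidase at pH 4.5, measuring 4-methylumbelliferone fluorescence released from 80 uM substrate.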
With `NC1CCN(c2cccc(Cl)n2)CC1`, the molecule was classed as inactive.

In the case of `CCN(CC)CCOC(=O)c1ccc(N)cc1`, the outcome was inactive.

For `O=C(O)CCCCCCCC(=O)O`, the result was inactive.

Take `Cc1scc2c1N(C(=O)CN1CCN(C)CC1)c1ccccc1NC2=O`: the result was inactive.

For the molecule `CC(C)(C)NC[C@H](O)COc1nsnc1N1CCOCC1`, the call was inactive.

Take `CC(=O)O[C@H]1C(=O)[C@@]2(C)[C@H]([C@H](OC(=O)c3ccccc3)[C@]3(O)C[C@H](OC(=O)[C@H](O)[C@@H](NC(=O)c4ccccc4)c4ccccc4)C(C)=C1C3(C)C)[C@]1(OC(C)=O)CO[C@@H]1C[C@@H]2O`: the outcome was inactive.

As for `CCCCC/C=C\C/C=C\C/C=C\C/C=C\CCCC(=O)NCC(=O)O`, the outcome was inactive.

As for `CC[N+](CC)(CC)CCOc1cccc(OCC[N+](CC)(CC)CC)c1OCC[N+](CC)(CC)CC`, the molecule was classed as inactive.

With `NC(=O)c1cnccn1`, the molecule was classed as inactive.

For `NC(N)=Nc1nc(CSCC/C(N)=N/S(N)(=O)=O)cs1`, the molecule was classed as inactive.

For `NC(N)=NC(=O)Cc1c(Cl)cccc1Cl`, the result was inactive.

For `CC(=O)OCC(=O)[C@@]1(O)CC[C@H]2[C@@H]3CCC4=CC(=O)CC[C@]4(C)[C@H]3C(=O)C[C@@]21C`, the call was inactive.

Turning to `COc1cc(-c2ccc(=O)[nH]n2)ccc1OC(F)F`, the molecule was called inactive.

Turning to `Cc1nc2c([nH]1)c(=O)n(C)c(=O)n2Cc1ccco1`, the result was inactive.

Turning to `N[C@@H](COP(=O)(O)O)C(=O)O`, the result was inactive.

In the case of `NCCS(=O)(=O)O`, the outcome was inactive.

Consider `CNCCC=C1c2ccccc2CCc2ccccc21`, for which the molecule was classed as inactive.

With `C[N+](C)(C)CCCCCC[N+](C)(C)C`, the outcome was inactive.

As for `CN1C(C(=O)Nc2ccccn2)=C(O)c2ccccc2S1(=O)=O`, the call was inactive.

With `CCCCCCCCCCCCCCCC(=O)NCCO`, the molecule was classed as inactive.

In the case of `NCCCCCC(=O)O`, the molecule was classed as inactive.

On to `COc1ccc(C2CNC(=O)C2)cc1OC1CCCC1` (stereo not given), for which the molecule was classed as inactive.

Consider `Cc1ccc(Cl)c(Nc2ccccc2C(=O)O)c1Cl`, for which the molecule was called inactive.

On to `O=C(O)CN(CCN(CC(=O)O)CC(=O)O)CCN(CC(=O)O)CC(=O)O`, for which the outcome was inactive.

Consider `C1COC(NC(C2CC2)C2CC2)=N1`, for which the outcome was inactive.

On to `CC(=O)c1ccc(S(=O)(=O)NC(=O)NC2CCCCC2)cc1`, for which the call was inactive.

Take `O=c1c(-c2ccc(O)cc2)coc2cc(O)cc(O)c12`: the molecule was called inactive.

For the molecule `Cn1c(=O)c2[nH]cnc2n(C)c1=O`, the outcome was inactive.

As to `NC(=O)N1c2ccccc2C=Cc2ccccc21`, the outcome was inactive.

`CN1C(C)(C)CCCC1(C)C`: the call was inactive.
